Screening data (PubChem BioAssay)
An excerpt weighted towards active compounds, which were near 3% of everything screened.
TSHR agonist – agonists of human thyroid stimulating hormone receptor | HEK293-CNG-TSHR cells (CNG channel as cAMP sensor), membrane potential dye, cAMP | Potency, µM (titrated, usually from 57.1 µM), without a hit: at the highest dose activation, actives largely listed as activators | hit rate 0.48% among 73,000; active means well fitted activation curve with a large enough effect in the main read-out, with a control signal flat, not every such curve was filed as active; inconclusive means small, poorly fitted or top-dose-only effect, or a change in a side signal; inactive means no such curve, though single readings can be large or run the other way; % of control where 0% means no effect;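 further: the control signal comes from parental cells without the receptor; potency means the concentration at half of the fitted maximal effect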
Target sequence (P16473 whole entry, looked up): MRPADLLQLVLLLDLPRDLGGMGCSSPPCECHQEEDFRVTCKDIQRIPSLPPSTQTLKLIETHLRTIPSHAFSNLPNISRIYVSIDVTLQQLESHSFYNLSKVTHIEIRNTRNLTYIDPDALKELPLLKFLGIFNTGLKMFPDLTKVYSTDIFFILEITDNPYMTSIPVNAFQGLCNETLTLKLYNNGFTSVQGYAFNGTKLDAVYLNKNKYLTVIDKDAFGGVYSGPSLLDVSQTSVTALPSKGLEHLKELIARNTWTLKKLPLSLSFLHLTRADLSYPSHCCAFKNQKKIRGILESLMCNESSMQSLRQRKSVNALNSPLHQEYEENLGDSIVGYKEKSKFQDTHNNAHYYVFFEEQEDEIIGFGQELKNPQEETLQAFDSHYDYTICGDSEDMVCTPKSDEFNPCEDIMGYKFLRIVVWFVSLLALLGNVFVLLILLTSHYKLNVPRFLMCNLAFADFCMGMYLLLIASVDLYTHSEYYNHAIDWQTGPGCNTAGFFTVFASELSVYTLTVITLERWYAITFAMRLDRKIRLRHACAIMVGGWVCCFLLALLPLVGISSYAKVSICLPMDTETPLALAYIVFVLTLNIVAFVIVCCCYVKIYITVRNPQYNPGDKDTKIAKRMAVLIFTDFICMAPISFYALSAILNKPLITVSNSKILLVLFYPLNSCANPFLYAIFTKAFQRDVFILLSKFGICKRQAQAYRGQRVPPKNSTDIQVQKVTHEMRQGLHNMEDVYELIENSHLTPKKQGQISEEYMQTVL
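HEK 293 cells stably expressing TSHR and a cAMP-gated CNG channel; parental CNG-only cells as counterscreen. Cells preloaded 60 min with membrane potential dye plus 100 uM RO 20-1724, then compound 30 min; fluorescence read at 590 nm.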
HEK293 cAMP cs – counter-screen for TSHR agonists: cAMP increase in parental HEK293; parental HEK293 CNG cAMP sensor, membrane potential fluorescence; AID 938; Potency, µM (doses to about 57.1 µM), inactives show top-dose activation, actives largely listed as activators; hit rate 2.5% among 73,000; further: potency means the concentration at half of the fitted maximal effect; % of control where 0% means no effect; nearly all actives have a fitted effect of over 55% in size
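Counterscreen for endogenous-receptor signalling: CNG-channel HEK 293 cells report cAMP rise by membrane depolarization. After 60 min dye equilibration with 100 uM RO 20-1724, compounds incubated 30 min before bottom-read fluorescence at 590 nm.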
Ub-GFP proteasome – proteasome inhibitors stabilizing ubiquitin-GFP reporter | Ubiquitin-GFP reporter cells, proteasome inhibition, GFP fluorescence; response scale: untreated = 0%, 10 µM MG-132 = 100% | AID 526 | 67,000 tested, under 10 active | Potency, µM (titrated, usually from 45.9 µM), for the others: at the highest dose activation (GFP accumulation), actives largely listed as activators; active means well fitted activation curve with a large enough effect, not every such curve was filed as active; inconclusive means small, poorly fitted or top-dose-only effect, or another doubt; inactive means no such curve, though single readings can be large or run the other way; further: potency means the concentration at half of the fitted maximal effect
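Reporter cells (U2OS, ubiquitin-G76V-GFP fusion) are plated overnight, then treated 4 hr at 37 °C with compound titrations from 46 uM down to 2.9 nM. Activity is scaled against untreated cells and 10 uM MG-132.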
HBB splicing – hemoglobin beta splicing modulation; HBB splicing reporter cell assay, activation; EGFP reporter with mutant IVS2-654 intron; response scale: normalised to 500 nM splice-correcting PNA; Potency, µM (series often up to 46.1 µM), inactives show at the top dose activation, most hits filed as activators; hit rate 0.06% among 65,000; AID 925; further: potency means the concentration at half of the fitted maximal effect; 0% is about no effect
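Compounds were applied for 2 days to HeLa EGFP-654 cells, 500/well in Optimem with 2% FCS. The reporter's EGFP is disrupted by mis-splicing of beta-globin intron IVS2-654. Readout: summed well GFP fluorescence from 488 nm laser scanning; reference was 500 nM antisense […] 654 PNA.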
Epigenetic mod – derepresses silenced GFP locus in mouse C127i cells; AID 597; mouse C127i GFP locus derepression, cytometry, 30 h; Potency, µM (series often up to 46.1 µM), inactives show at the top dose GFP derepression (activation); hit rate 0.09% among 68,000; further: % of control where 0% means no effect
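Murine C127i mammary cells carrying a silenced, stably integrated CMV-driven GFP reporter were treated with compound for 30 hours at 37 C. After PBS washes, GFP-positive cells were counted by laser-scanning microplate cytometry.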
An asterisk follows results filed as active; ? = inconclusive; . = no result shown; [ ] = dose if it differs, or a comment. Unless noted, the call rests on the fitted dose curve; in most records, active means well fitted curve in the direction sought with a large enough effect; inconclusive means small, poorly fitted or top-dose-only effect, or another doubt; inactive means no such curve, though single readings can be large; an effect the other way counts as inactive or inconclusive.

SMILES | TSHR agonist | HEK293 cAMP cs | Ub-GFP proteasome | HBB splicing | Epigenetic mod
CC[C@H](NC(C)C)[C@H](O)c1ccc(O)c(O)c1 | ? | 0.25µM* | 12%[20.5 µM] | 1%[20.6 µM] | 2%[20.6 µM]
C[C@@H]1O[C@@H](OC[C@@H]2O[C@@H](Oc3c(-c4ccc(O)c(O)c4)oc4cc(O)cc(O)c4c3=O)[C@H](O)[C@H](O)[C@@H]2O)[C@H](O)[C@H](O)[C@@H]1O | -2% | 0% | 3% | . | -5%[9.22 µM]
C[N+](C)(C)CCN[N@@+]1(C)CCCc2ccccc21 | -7%[11.4 µM] | 1%[11.4 µM] | -2%[9.17 µM] | 3%[9.22 µM] | -2%[9.22 µM]
COc1ccccc1CN(Cc1cc2cc(C)ccc2[nH]c1=O)Cc1nnnn1Cc1ccco1 | ? | 20µM* | 5% | -1% | ?
CCOC(=O)c1sc(N)c(C(=O)Nc2ccc(C)cc2C)c1C | -11% | -11% | . | . | .
CCCC(=O)c1cc(O)c(O)cc1O | ? | ? | . | 2% | .
CCOC(=O)c1cnn(-c2nc(C)cc(C)n2)c1N | ? | ? | -6% | 0% | 0%
CNC[C@H](O)c1ccc(O)c(O)c1 | . | . | 2% | 1% | 0%
CCC(Sc1nnc(C)s1)C(=O)Nc1nccs1 (stereo not given) | ? | 25µM* | 3% | 0% | 6%
O=C(OCc1nnc(-c2ccccc2)o1)c1ccc2c(c1)OCCO2 | ? | 13µM* | 3% | 1% | 4%
COC(=O)c1nc2cc(C)ccn2c1F | 1% | -2% | 15% | 0% | 3%
CCC(C)(C)NC(=O)C(c1ccncc1)N(Cc1cccs1)C(=O)Cn1nnc2ccccc21 (stereo not given) | ? | 20µM* | -3% | 0%[57.5 µM] | 2%
CC(=O)c1cc2c(cc1NC(=O)CN1CCN(c3cccc(C(F)(F)F)c3)CC1)OCO2 | ? | 16µM* | -1% | . | 0%
O=C(c1ccco1)N1CCCC(c2nc(-c3ccc(S(=O)(=O)NCc4ccccc4)cc3)no2)C1 (stereo not given) | ? | 25µM* | 2% | 2% | -1%
Cc1nnc(NC(=O)CSc2cn(CCNC(=O)c3ccccc3)c3ccccc23)s1 | -4% | 11% | 2% | 0% | .
CCOC(=O)c1nnn(-c2nonc2N)c1CNc1ccccc1 | 10%[11.4 µM] | 12% | -2% | 0% | -4%
C=CC[C@@H]1C=C[C@@H](O/N=C\C[C@@H]2C=C[C@H](OC(C)=O)[C@H](COC(C)=O)O2)[C@@H](CO)O1 | -7%[11.4 µM] | -1%[11.4 µM] | . | 0%[9.22 µM] | .
CC(=O)c1sc(NC(=O)C2(F)C(F)(F)C(F)(F)C(F)(F)C(F)(F)C2(F)F)nc1C | ? | 13µM* | 3% | 0%[57.5 µM] | -2%
CCCC(C(=O)NCc1ccco1)N(C(=O)CNS(=O)(=O)c1ccc(Cl)cc1)C1CCCC1 (stereo not given) | -9% | 7% | 0% | 2% | -2%
Cc1ccc(C)c(OCCCC(=O)Nc2ccc(N3CCOCC3)cc2)c1 | 5% | 14% | -9% | -1% | 2%
Clc1ccc(-c2nnc(-c3ccccc3)o2)c(Cl)c1 | ? | 32µM* | -3% | -1% | 0%
COc1ccc(/C=N/n2c(SC)nnc2-c2ccccc2)cc1C | ? | 25µM* | 6% | 1% | -3%
COc1ccc(Cn2nnnc2C(CC(C)C)N2CCN(c3ccccc3)CC2)cc1 (stereo not given) | ? | ? | -3% | -4% | 0%
CCCCCCn1c(SCC(C)C)nc2c1c(=O)[nH]c(=O)n2C | ? | 25µM* | 3% | 0%[57.5 µM] | -2%
COc1cccc(-c2ccc3ncnc(N(C)Cc4ccco4)c3c2)c1 | ? | 16µM* | 14% | -1% | -3%[9.22 µM]
SMILES | TSHR agonist | HEK293 cAMP cs | Ub-GFP proteasome | HBB splicing | Epigenetic mod
O=C(CSc1n[nH]c(=O)n1C1CC1)Nc1cc(Cl)ccc1Oc1ccccc1 | ? | 13µM* | 1% | 0%[57.5 µM] | -4%
O=C(CSc1nc2ccccc2c(=O)n1Cc1ccco1)NCc1ccccc1 | ? | 25µM* | 5% | 2%[57.5 µM] | 0%
O=C(C1CC1)N1CCc2cc(Br)cc(S(=O)(=O)N3CCN(c4ccccn4)CC3)c21 | ? | 16µM* | -6% | 0% | -5%
O=C(CCN1CCCCC1)c1ccc2c(c1)OCCO2 | 1% | 3% | 1% | 0%[57.5 µM] | -3%
Nc1nc(Cl)nc2c1ncn2[C@@H]1O[C@@H](COP(=O)(O)OP(=O)(O)OP(=O)(O)O)[C@@H](O)[C@H]1O | . | -5% | 5% | 2% | -1%
N#Cc1nc(COc2ccccc2F)oc1NCc1ccc(F)cc1 | ? | ? | -3% | 0% | -2%
COc1ccc(-c2nc3cnc(Oc4cccc(Cl)c4)nc3n(CCC#N)c2=O)cc1 | . | 7% | 2% | -1% | 5%[9.22 µM]
C[C@H](O)[C@H](O)[C@@H](O)c1cnc2nc(N)[nH]c(=O)c2n1 | -4% | 2% | 3% | . | 5%[9.22 µM]
COCCNc1cc(-c2ccccc2C(F)(F)F)ncn1 | ? | 0.32µM* | 16% | 1% | 0%[9.22 µM]
COc1ccc(OC)c(CCNC(=O)CS(=O)(=O)Cc2nc(-c3ccccc3C)oc2C)c1 | ? | 16µM* | -4% | -1% | 2%
CCc1c(C)c2ccc(OCC(=O)OC(C)C)c(C)c2oc1=O | ? | 25µM* | 3% | 4% | 3%
CCC(C)(C)n1nnnc1C(C(C)C)N1CCSCC1 (stereo not given) | ? | 6.3µM* | -5% | . | 0%
Cn1c(SCC(=O)NC2CCCC2)nnc1-c1ccc(S(=O)(=O)N2CCOCC2)cc1 | ? | 25µM* | -6% | 0%[57.5 µM] | -3%
C=CCn1c(C)cc(C(=O)CSc2nc3ccccc3c(=O)[nH]2)c1C | ? | 25µM* | 6% | -2% | 0%
COc1ccccc1N(C(=O)CNS(=O)(=O)c1ccccc1)C(C(=O)NCc1ccco1)C(C)C (stereo not given) | ? | ? | 1% | -3% | -2%
Cc1ccc2ccccc2c1COC(=O)c1nonc1N | ? | 16µM* | 11% | 0% | 6%
COc1ccc(NC(=O)c2cc(Cl)ccc2NC(=O)c2ccco2)c(OC)c1 | ? | 25µM* | 1% | . | 1%
CCCC(c1nnnn1Cc1cccs1)N1CCN(C2CCCC2)CC1 (stereo not given) | ? | ? | 4% | 0%[57.5 µM] | 1%
O=C(O)c1ccc2cc(-c3ccc(O)c(C45CC6CC(CC(C6)C4)C5)c3)ccc2c1 | 1% | 7% | . | -1% | .
CCN(Cc1ccccc1)C(c1ccncc1)c1nnnn1C(C)(C)C (stereo not given) | ? | ? | 1% | . | -2%
CCCC(c1nnnn1Cc1ccco1)N1CCN(C2CCCC2)CC1 (stereo not given) | ? | 16µM* | -4% | 0%[57.5 µM] | 0%
Cc1ccccc1CS(=O)(=O)Cc1ccc(C(=O)NCCCN2CCCC2=O)o1 | ? | 4µM* | -9% | 7%[0.369 µM] | 4%
CCC(C(=O)NCc1ccco1)N(C(=O)CNS(=O)(=O)c1ccc(C)cc1)c1ccccc1OC (stereo not given) | ? | 16µM* | 2% | . | 0%
O=C(NC1CCCC1)C(c1cccs1)N(CC1CCCO1)C(=O)Cc1cccs1 (stereo not given) | ? | 0.32µM* | -2% | -7% | -2%
CC(NC(=O)C(C)(C)C)c1nc2ccccc2n1C (stereo not given) | -2%[11.4 µM] | 3% | -6% | -2% | 1%
COc1cccc(Cn2c(=O)c(-c3ccc(Cl)cc3)nc3cnc(OC)nc32)c1 | ? | ? | -10% | -1% | 5%[9.22 µM]
